Compound activity as filed in PubChem BioAssay.
This is one part of a sample in which hits are shown more often than they occur.
U2OS ROS induce – cancer cell ROS induction. U2OS ROS induction, H2DCF-DA fluorescence. ROS induction (% of piperlongumine), % at 10 µM. 46,000 compounds, 2% hits. AID 624156; in the data active = ROS induction above about 79%, passing the limit was not always enough; inconclusive = no clear call, values can overlap the other calls;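 note: 0% = DMSO vehicle median and 100% = reference compound median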
NOMO-1 viab – STK33 inhibitor candidate reducing NOMO-1 cell viability; inhibition, % (test concentration not listed); AID 2330; NOMO-1 AML viability, CellTiter-Glo luminescence, 72 h; 37,000 compounds, 7.5% hits; in the data active = inhibition above about 80%; inconclusive = no clear call, values can overlap the other calls
PD-1 reversal – activators reversing PD-1 mediated T-cell inhibition. 29,000 tested, under 10 active. primary human CD4 T cells, PD-L1 beads, CellTiter-Glo 96 h. activation, % (concentration not given with the values); call rule not given here;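 note: 0% = median vehicle wells and 100% = positive control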
* marks the source's active call; other numbers are inactive results; ? = inconclusive; nt = no result given.

SMILES | U2OS ROS induce | NOMO-1 viab | PD-1 reversal
COC1CC(OC2CCC3(C)C(CCC4(O)C3CC(OC(=O)c3ccccc3)C3(C)C(O)(C(C)=O)CCC43O)C2)OC(C)C1OC1CC(OC)C(OC2OC(C)C(O)C(OC)C2O)C(C)O1 (stereo not given) | 0 | 32 | 2
COCc1cc(OC(=O)N(C)C)nc2c1c(-c1cccs1)nn2C | 26 | 18 | -3
CO[C@H]1[C@@H](O)[C@@H](C)O[C@@H](OC2CCC3(C)C(CC[C@@H]4[C@@H]3CCC3(C)C(C5=CC(=O)OC5)C(O)CC43O)C2)[C@@H]1O (stereo not given in full) | 8 | 121* | -16
CN1C[C@H](CNC(=O)OCc2ccccc2)C[C@@H]2c3cccc4c3c(cn4C)C[C@H]21 | 21 | 104* | nt
C[C@H]1CN([C@@H](C)CO)C(=O)CCCn2cc(nn2)CO[C@@H]1CN(C)C(=O)Oc1ccc2ccccc2c1 | 134* | nt | nt
CC(C)N(C(=O)CCl)c1ccccc1 | 6 | 111* | nt
CC1OC(O[C@H]2C[C@@H](O)[C@]3(CO)[C@H]4[C@H](O)C[C@]5(C)[C@@H](C6=CC(=O)OC6)CC[C@]5(O)[C@@H]4CC[C@]3(O)C2)C(O)C(O)C1O (stereo not given in full) | 2 | 98* | -52
C[C@@H]1CCC/C=C/[C@H]2C[C@@H](O)C[C@@H]2[C@@H](O)/C=C\C(=O)O1 | -10 | 108* | -6
CCNCC(O)c1cccc(OC(=O)c2ccccc2C)c1 (stereo not given) | -17 | nt | nt
CCOc1cc(CN2CCN(C(=O)COc3ccc(C)cc3)CC2)ccc1OC | 18 | 27 | 1
C[C@]12C=CC(=O)C=C1CC[C@@H]1C2CC[C@]2(C)C(=O)CCC12 (stereo not given in full) | -9 | 12 | -1
C=CC1C[N+]2([O-])CCC1CC2C(O)c1ccnc2ccc(OC)cc12 (stereo not given) | -5 | nt | nt
CCOC(=O)c1c(C)n(C(C)C)c2ccc(OC(=O)c3ccccc3)cc12 | 0 | 5 | -2
C=C(C)[C@H]1O[C@H]2CC[C@@]3(C)[C@@](O)(CC[C@H]4[C@@H]5OC(C)(C)[C@H]6C[C@@H]7C(=C)Cc8c(Cl)cc9[nH]c(c5c9c8[C@@]76O)[C@@]43C)[C@]23O[C@@H]3[C@H]1O | 11 | 116* | nt
Cc1cc(C(F)F)n2nc(C(=O)Nc3ccc4c(C(F)(F)F)cc(=O)oc4c3)nc2n1 | 19 | 13 | -1
COC1=CC(=O)O[C@@H](CCc2ccc3c(c2)OCO3)C1 | -8 | 13 | 1
CN(C)C(=O)Oc1cccc(N)c1 | -2 | nt | nt
O=c1[nH]c2ccccc2n1C1CCN(CCCC(c2ccc(F)cc2)c2ccc(F)cc2)CC1 | 35 | 116* | nt
COc1ccc2[nH]cc(CCN)c2c1 | 5 | -1 | 4
C[C@]12CC[C@H](O)C[C@H]1CC[C@@H]1[C@@H]2C[C@@H](O)[C@]2(C)[C@@H](C3=CC(=O)OC3)CC[C@]12O | -6 | 98* | -18
O=C(Cn1cc(C(=O)c2ccccc2)c2ccccc21)NCC1CCCO1 (stereo not given) | 16 | 23 | 0
Cc1nn(Cc2cccc(C(=O)Nc3ccc4oc(=O)cc(C(F)(F)F)c4c3)c2)c(C)c1Cl | -2 | 37 | 2
CC1C/C=C/C2C3OC3(C)C(C)C3C(Cc4ccccc4)NC(=O)C23OC(=O)O/C=C/C(C)(O)C1=O (stereo not given) | -5 | 93* | -26
CC1=C2C[C@H]3[C@@H](CC=C4C[C@@H](O)CC[C@@]43C)[C@@H]2CC[C@]12O[C@@H]1C[C@H](C)CN[C@H]1[C@H]2C | -6 | 55 | nt
O=c1c2ccccc2nc(CSc2ccccn2)n1-c1cccc(C(F)(F)F)c1 | 6 | 16 | 0
CO[C@H]1[C@@H](O)[C@@H](C)O[C@@H](O[C@@H]2C=C3C(OC(C)=O)CC4(O)C(CC[C@]5(C)[C@@H](C6=CC(=O)OC6)CC[C@]45O)[C@@]3(C)CC2)[C@@H]1O (stereo not given in full) | 7 | 122* | -30
CCOC(=O)c1c(NC(=O)C2C(C)(C)C2(C)C)sc2c1CCC2 | 9 | 15 | -12
